In ChEMBL document CHEMBL1157539, “Thousands of chemical starting points for antimalarial lead identification” (Nature, 2010) one finds Inhibition data, which are given here for 29 compounds.

The structures appear in SMILES notation. Values joined by “and” are separate entries in the source; they are usually repeats but may differ in a detail not shown here. Equal values may be shown once.

Holding throughout (type): functional
Assay [1] deals with Plasmodium falciparum. Put plainly: GSK_TCMDC: Inhibition of Plasmodium falciparum 3D7 in whole red blood cells, using parasite LDH activity as an index of growth. Test compounds present at 2uM.
Assay [2] has as its system Plasmodium falciparum. Put plainly: GSK_TCMDC: Inhibition of Plasmodium falciparum Dd2 in whole red blood cells, using parasite LDH activity as an index of growth. Test compounds present at 2uM.
The test system of the next assay is HepG2. Nature of the assay: GSK_TCMDC: Percent inhibition of human HepG2 cell line. Test compounds present at 10uM.

In the case of `CC[C@H]1CN2CC[C@@H]1C[C@H]2[C@H](O)c1ccnc2ccc(Cl)cc12.Cl`, the Inhibition in the assay on Plasmodium falciparum [1] turned out to be 100%; with Plasmodium falciparum [2] it was 98%; in the assay on HepG2, 0%.
Taken in the same sequence, the figures for `O=C(/C=C/c1ccc(Cl)c(Cl)c1)NCC1CCCC(CN2CCC(c3c[nH]c4ccccc34)CC2)C1` (configuration not stated) were 98%, 43% and 61%.
For the compound `CC(C)CNCc1ccc(-c2ccc(CN(C(=O)NC3CCCCC3)C3CCN(Cc4ccccc4)CC3)cc2)cc1.O=C(O)C(F)(F)F`, the results for the Inhibition in the assay on Plasmodium falciparum [1], in the assay with Plasmodium falciparum [2] and with HepG2 were 100%, 88% and 39%, respectively.
Taken in the same sequence, the figures for `C[C@@H](CC1CCCCC1)NCc1ccccc1O` were 98%, 67% and 9%.
Taken in the same sequence, the figures for `COc1cccc(C=CC(=O)NC2CCC(CN3CCC(c4c[nH]c5ccccc45)CC3)CC2)c1OC` (configuration not stated) were 100%, 40% and 37%.
Taken in the same sequence, the figures for `CC(Cc1ccc(C(C)(C)C)cc1)NCC(O)c1ccccc1.Cl` (configuration not stated) were 94%, 89% and 5%.
For `CC1=CC(=O)[C@@H](O)[C@]2(C)[C@H]3[C@@]4(O)OC[C@@]35[C@@H](C[C@@H]12)OC(=O)C[C@H]5[C@@H](C)[C@H]4O` [CHAPARRINONE], the Inhibition in the assay with Plasmodium falciparum [1] was 99%; in the assay with Plasmodium falciparum [2], 98%; in the assay with HepG2, 38%.
Taken in the same sequence, the figures for `COc1cccc(C(=O)C2CC2CN2CC=C(c3c[nH]c4ccc(OC)nc34)CC2)c1` (configuration not stated) were 94%, 89% and 8%.
For the compound `O=C(NC1CCC(CN2CCC(c3c[nH]c4ccccc34)CC2)CC1)c1cc(-c2cccc(Cl)c2)n(-c2ccc(Cl)cc2Cl)n1` (configuration not stated), the figures for the Inhibition in the assay with Plasmodium falciparum [1], with Plasmodium falciparum [2] and with HepG2 were 81%, 25% and 53%, respectively.
Taken in the same sequence, the figures for `CN(C(=O)OCc1ccccc1)C1CCC(CCN2CCC3(CC2)C(=O)NCN3c2cccc(C(F)(F)F)c2)(c2ccccc2)CC1` (configuration not stated) were 80%, 72% and 19%.
Taken in the same sequence, the figures for `O=C(/C=C/c1cc(F)c(F)cc1F)N1CCC(CN2CCC(c3c[nH]c4ccccc34)CC2)CC1` were 93%, 3% and 26%.
Take `Cc1ccc(/C=C/C(=O)NC2CCC(CN3CCC(c4c[nH]c5ccccc45)CC3)CC2)cc1C` (configuration not stated): the Inhibition was 100% in the assay with Plasmodium falciparum [1]; 71% and 91% in the assay with Plasmodium falciparum [2]; 23% and 38% with HepG2.
In the case of `O=C(/C=C/c1ccc(Cl)c(Cl)c1)NCCCCCN1C2CCC1CC(c1c[nH]c3ccc(O)cc13)C2` (configuration not stated), the Inhibition is 100% and 91% in the assay with Plasmodium falciparum [1]; 0% and 20% in the assay on Plasmodium falciparum [2]; 9% and 26% in the assay on HepG2.
Turning to `O=C(Nc1ccccc1OC(F)(F)F)NC1CCC(CN2CCC(c3c[nH]c4ccccc34)CC2)CC1` (configuration not stated), the Inhibition was 100% and 99% in the assay on Plasmodium falciparum [1]; 60% and 70% in the assay on Plasmodium falciparum [2]; 33% and 35% in the assay on HepG2.
On to `CC[C@H]1CN2CC[C@@H]1C[C@H]2[C@H](O)c1cc[n+]([O-])c2ccc(OC)cc12`, for which the values for the Inhibition in the assay with Plasmodium falciparum [1], with Plasmodium falciparum [2] and with HepG2 were 95%, 1% and 0%, respectively.
Take `CC[C@H]1CN2CC[C@H]1C[C@H]2[C@H](O)c1cc(-c2ccccc2C(F)(F)F)nc2ccc(OC)cc12.Cl`: the Inhibition in the assay with Plasmodium falciparum [1] was determined as 98%; with Plasmodium falciparum [2], 99%; with HepG2, 0%.
Taken in the same sequence, the figures for `Cl.OC(CNC1CCCCCCC1)c1ccc(Cl)c(Cl)c1` (configuration not stated) were 100%, 99% and 17%.
Taken in the same sequence, the figures for `CCC1(C)CC(CCNCc2ccccc2O)(c2ccc(C)cc2)CCO1` (configuration not stated) were 97%, 66% and 9%.
Taken in the same sequence, the figures for `COc1ccc2[nH]cc(C3=CCN(CC4CC4C(=O)c4ccccc4)CC3)c2n1` (configuration not stated) were 95%, 93% and 22%.
For `O=C(/C=C/c1ccc(Cl)c(Cl)c1)Nc1cccc(CN2CCC(c3c[nH]c4ccc(O)cc34)CC2)c1`, the Inhibition is given as 100% in the assay with Plasmodium falciparum [1], 90% in the assay on Plasmodium falciparum [2] and 11% in the assay on HepG2.
Taken in the same sequence, the figures for `COc1cccc(C2(C)CCN(CCCCNC(=O)c3ccc(NC(=O)c4ccc(Cl)cc4)cc3)CC2)c1.Cl` were 97%, 72% and 19%.
For the compound `Cc1c(C)c2c(c(C)c1O)CC[C@](C)(C(=O)NC1CCC(CN3CCC(c4c[nH]c5ccccc45)CC3)CC1)O2` (some centres not stated), the Inhibition is 96% and 85% with Plasmodium falciparum [1]; 98% and 48% with Plasmodium falciparum [2]; 24% and 27% in the assay with HepG2.
`COc1ccc(C(=O)C2CC2CN2CC=C(c3c(C)[nH]c4ccccc34)CC2)cc1` (configuration not stated): the Inhibition is reported as 96% in the assay on Plasmodium falciparum [1], 94% in the assay with Plasmodium falciparum [2] and 16% in the assay on HepG2.
In the case of `CC(=O)Nc1ccc(OCCN(CC(C)(C)C)c2ccc(C#N)c(C(F)(F)F)c2)c(Cl)c1`, the Inhibition is on record as 87% with Plasmodium falciparum [1], 93% in the assay with Plasmodium falciparum [2] and 0% with HepG2.
Taken in the same sequence, the figures for `COc1ccc(C(=O)C2CC2CN2CC=C(c3c[nH]c4cccc(Br)c34)CC2)cc1.O=C(O)C(F)(F)F` (configuration not stated) were 88%, 67% and 32%.
Taken in the same sequence, the figures for `C=C[C@H]1CN2CC[C@@H]1C[C@H]2[C@H](O)c1cc(-c2ccc(F)cc2)nc2ccc(OC)cc12.Cl` were 99%, 98% and 5%.
As for `Cc1[nH]c2ccc(O)cc2c1C1CCN(CC2CCN(C(=O)/C=C/c3ccc(Cl)c(Cl)c3)CC2)CC1`, the Inhibition came out at 99% in the assay on Plasmodium falciparum [1], 99% in the assay on Plasmodium falciparum [2] and 23% with HepG2.
Turning to `S=C(NCCc1ccc(Cl)cc1)N1CCC(CN2CCC(c3c[nH]c4ccccc34)CC2)CC1`, the Inhibition is recorded as 90% with Plasmodium falciparum [1], 7% in the assay on Plasmodium falciparum [2] and 31% in the assay on HepG2.
Taken in the same sequence, the figures for `FC(F)(F)c1ccc(NC(=S)N2CCC(CN3CCC(c4c[nH]c5ccccc45)CC3)CC2)cc1` were 100%, 45% and 35%.
